In all, about 5,500 compounds went through this assay and about 2,000 (36%) were called active. Not shown: some 18% with an inconclusive outcome. Rule as the data show it: active = normalized growth mostly below about 0.91 (no sharp cut-off); inconclusive = no clear call, values can overlap the other calls; inactive = mostly above about 0.92. The list shows a part of the results.
Experiment: chemical genetic growth profiling, strain panel (AID 1159580);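 also: tested at 20 µM; growth read once vehicle control cultures reached saturation at 30 °C; 1 = growth at the plate median or of vehicle wells; lower values mean less growth of the strain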
Conditions: growth OD

Measured: normalized growth

COc1cc(-c2coc3cc(O[C@@H]4O[C@H](CO)[C@@H](O)[C@H](O)[C@H]4O)c(OC)c(O)c3c2=O)cc(O)c1OC
inactive: S. cerevisiae deletion strains, locus YJR066W, strain TOR1, active compounds read low 0.988 | S. cerevisiae deletion strains, locus YKL009W, strain mrt4, active compounds read low 1.02 | S. cerevisiae deletion strains, locus YKL068W, active compounds read low 0.995 | S. cerevisiae deletion strains, locus YKL085W, strain MDH1 (second series), active compounds read low 0.997 | S. cerevisiae deletion strains, locus YKL085W, strain MDH1, active compounds read low 0.997 | S. cerevisiae deletion strains, locus YKL160W, strain elf1, active compounds read low 0.993 | S. cerevisiae deletion strains, locus YKR001C, strain vps1, active compounds read low 1.01 | S. cerevisiae deletion strains, locus YKR026C, strain gcn3, active compounds read low 0.997 | S. cerevisiae deletion strains, locus YKR091W, strain srl3, active compounds read low 1 | S. cerevisiae deletion strains, locus YLL001W, strain dnm1, active compounds read low 0.965 | S. cerevisiae deletion strains, locus YLL026W, active compounds read low 0.995 | S. cerevisiae deletion strains, locus YLL041C, strain sdh2, active compounds read low 1 | S. cerevisiae deletion strains, locus YLR027C, strain aat2, active compounds read low 0.997 | S. cerevisiae deletion strains, locus YLR039C, strain RIC1, active compounds read low 1.02 | S. cerevisiae deletion strains, locus YLR058C, strain SHM2, active compounds read low 1.01 | S. cerevisiae deletion strains, locus YLR102C, strain apc9, active compounds read low 0.994 | S. cerevisiae deletion strains, locus YLR113W, strain HOG1, active compounds read low 0.975 | S. cerevisiae deletion strains, locus YLR221C, strain rsa3, active compounds read low 0.993 | S. cerevisiae deletion strains, locus YLR258W, strain gsy2, active compounds read low 0.984 | S. cerevisiae deletion strains, locus YLR262C, strain YPT6 (second series), active compounds read low 1 | S. cerevisiae deletion strains, locus YLR262C, strain YPT6, active compounds read low 1 | S. cerevisiae deletion strains, locus YLR268W, strain sec22, active compounds read low 1.03 | S. cerevisiae deletion strains, locus YLR320W, strain mms22, active compounds read low 0.986 | S. cerevisiae deletion strains, locus YLR330W, strain CHS5, active compounds read low 1.01 | S. cerevisiae deletion strains, locus YLR342W, strain FKS1 (second series), active compounds read low 1.05 | S. cerevisiae deletion strains, locus YLR342W, strain FKS1, active compounds read low 0.994 | S. cerevisiae deletion strains, locus YLR357W, strain rsc2, active compounds read low 0.956 | S. cerevisiae deletion strains, locus YLR370C, strain arc18, active compounds read low 1 | S. cerevisiae deletion strains, locus YLR371W, strain rom2, active compounds read low 1.01 | S. cerevisiae deletion strains, locus YLR384C, strain iki3, active compounds read low 0.988 | S. cerevisiae deletion strains, locus YLR418C, strain cdc73, active compounds read low 1.02 | S. cerevisiae deletion strains, locus YML016C, strain PPZ1, active compounds read low 0.981 | S. cerevisiae deletion strains, locus YML032C, strain rad52, active compounds read low 1.01 | S. cerevisiae deletion strains, locus YML120C, strain ndi1, active compounds read low 0.99 | S. cerevisiae deletion strains, locus YML124C, strain tub3, active compounds read low 0.99 | S. cerevisiae deletion strains, locus YMR058W, strain fet3, active compounds read low 0.998 | S. cerevisiae deletion strains, locus YMR078C, strain ctf18, active compounds read low 0.981 | S. cerevisiae deletion strains, locus YMR125W, strain sto1, active compounds read low 0.99 | S. cerevisiae deletion strains, locus YMR129W, active compounds read low 0.996 | S. cerevisiae deletion strains, locus YMR205C, strain PFK2, active compounds read low 0.981 | S. cerevisiae deletion strains, locus YMR223W, strain ubp8, active compounds read low 1 | S. cerevisiae deletion strains, locus YMR231W, strain pep5, active compounds read low 0.997 | S. cerevisiae deletion strains, locus YMR307W, strain GAS1, active compounds read low 1.04 | S. cerevisiae deletion strains, locus YNL067W, strain RPL9B, active compounds read low 0.994 | S. cerevisiae deletion strains, locus YNL071W, strain lat1, active compounds read low 1.01 | S. cerevisiae deletion strains, locus YNL128W, strain TEP1, active compounds read low 1.01 | S. cerevisiae deletion strains, locus YNL183C, strain NPR1, active compounds read low 0.962 | S. cerevisiae deletion strains, locus YNL209W, strain ssb2, active compounds read low 0.989 | S. cerevisiae deletion strains, locus YNL233W, strain BNI4, active compounds read low 1 | S. cerevisiae deletion strains, locus YNL248C, strain rpa49, active compounds read low 0.988 | S. cerevisiae deletion strains, locus YNL250W, strain rad50, active compounds read low 0.964 | S. cerevisiae deletion strains, locus YNL271C, strain bni1, active compounds read low 0.978 | S. cerevisiae deletion strains, locus YNL298W, strain CLA4, active compounds read low 0.989 | S. cerevisiae deletion strains, locus YNL307C, strain MCK1, active compounds read low 0.99 | S. cerevisiae deletion strains, locus YNL322C, strain KRE1 (second series), active compounds read low 0.977 | S. cerevisiae deletion strains, locus YNR049C, strain mso1, active compounds read low 1.01 | S. cerevisiae deletion strains, locus YNR052C, strain pop2, active compounds read low 0.964 | S. cerevisiae deletion strains, locus YOL012C, strain htz1 0.807 | S. cerevisiae deletion strains, locus YOL147C, strain pex11, active compounds read low 1.01 | S. cerevisiae deletion strains, locus YOR001W, strain rrp6, active compounds read low 0.948 | S. cerevisiae deletion strains, locus YOR061W, strain CKA2, active compounds read low 0.999 | S. cerevisiae deletion strains, locus YOR069W, strain VPS5, active compounds read low 0.986 | S. cerevisiae deletion strains, locus YOR070C, strain gyp1, active compounds read low 1.01 | S. cerevisiae deletion strains, locus YOR080W, strain dia2, active compounds read low 0.988 | S. cerevisiae deletion strains, locus YOR083W, strain WHI5, active compounds read low 1.02 | S. cerevisiae deletion strains, locus YOR106W, strain vam3, active compounds read low 0.98 | S. cerevisiae deletion strains, locus YOR136W, strain idh2, active compounds read low 0.992 | S. cerevisiae deletion strains, locus YOR144C, strain elg1, active compounds read low 0.996 | S. cerevisiae deletion strains, locus YOR184W, strain ser1, active compounds read low 1.05 | S. cerevisiae deletion strains, locus YOR231W, strain MKK1, active compounds read low 1.05 | S. cerevisiae deletion strains, locus YOR265W, strain rbl2, active compounds read low 1.01 | S. cerevisiae deletion strains, locus YOR270C, strain vph1, active compounds read low 1.02 | S. cerevisiae deletion strains, locus YOR290C, strain snf2, active compounds read low 1 | S. cerevisiae deletion strains, locus YOR316C, strain cot1, active compounds read low 0.985 | S. cerevisiae deletion strains, locus YPL051W, strain arl3, active compounds read low 0.961 | S. cerevisiae deletion strains, locus YPL055C, strain LGE1, active compounds read low 1.05 | S. cerevisiae deletion strains, locus YPL078C, strain atp4, active compounds read low 0.993 | S. cerevisiae deletion strains, locus YPL106C, strain sse1, active compounds read low 0.962 | S. cerevisiae deletion strains, locus YPL240C, strain hsp82, active compounds read low 1 | S. cerevisiae deletion strains, locus YPL256C, strain CLN2, active compounds read low 1.02 | S. cerevisiae deletion strains, locus YPR119W, strain clb2, active compounds read low 0.982 | S. cerevisiae deletion strains, locus YPR141C, strain kar3, active compounds read low 0.977 | S. cerevisiae deletion strains, locus YPR163C, strain tif3, active compounds read low 0.986 | S. cerevisiae deletion strains, locus YPR167C, strain met16, active compounds read low 0.993 | S. cerevisiae deletion strains, strain wtn01, active compounds read low 1.01 | S. cerevisiae strains, strain wild type, active compounds read low 1.01

Reference: PubChem BioAssay AID1159580 (chemical genetic matrix, 2015)
